Reference: PubChem BioAssay (EPA / NIEHS)
“And” between values parts separate entries of the source, which are not always exact repeats. Equal entries are not always repeated. Some structures have more than one record in an assay (separate samples or runs), and their calls can disagree. The source made the active and inactive calls. The calls were made as follows: active = hit-call score of the fitted dose curve at least 0.9, where 1 is the maximum; inactive = score below 0.9.

What was measured:
Conditions in all cases: mRNA level, 48 h; actives raise or lower the signal
[1] = read-out: 3-Hydroxy-3-Methylglutaryl-CoA Synthase 2 (HMGCS2), HMGCS2 (gene 3158); test: LTEA_HepaRG_HMGCS2: Life Technologies and Expression Analysis (LTEA) Assay for 3-Hydroxy-3-Methylglutaryl-CoA Synthase 2 (HMGCS2) using HepaRG (AID 2283504)
In short: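 HepaRG, plated 48 h then switched to serum-free induction media; cmpd 8-pt, max 100 uM, 1/2-log, 0.5% DMSO, n=2, 48 h. HMGCS2 mRNA by Fluidigm TaqMan qRT-PCR, ACTB/GAPDH/POLR2A norm; bidirectional fit vs DMSO.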

HGF (gene 3082) = test: LTEA_HepaRG_HGF: Life Technologies and Expression Analysis (LTEA) Assay for Hepatocyte Growth Facto (HGF) using HepaRG (AID 2283505)
In short: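 Read-out is HGF transcript level by qRT-PCR, normalized to three housekeeping genes, fitted bidirectionally against 0.5% DMSO vehicle. Human HepaRG cells received test chemicals for 48 h at up to 100 uM.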

[2] = read-out: Insulin Like Growth Factor 1 (IGF1), IGF1 (gene 3479); test: LTEA_HepaRG_IGF1: Life Technologies and Expression Analysis (LTEA) Assay for Insulin Like Growth Factor 1 (IGF1) using HepaRG (AID 2283506)
In short: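 Expression measured by TaqMan qRT-PCR on a Fluidigm array, with three housekeeping genes for normalisation, after 48 h treatment of HepaRG cells. Top concentration 100 uM with half-log steps, 0.5% DMSO vehicle, bidirectional fit.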

[3] = read-out: Intercellular Adhesion Molecule 1 (ICAM1), ICAM1 (gene 3383); test: LTEA_HepaRG_ICAM1: Life Technologies and Expression Analysis (LTEA) Assay for Intercellular Adhesion Molecule 1 (ICAM1) using HepaRG (AID 2283507)
In short: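 Readout is qRT-PCR mRNA level, normalized to three housekeeping genes and fitted bidirectionally against 0.5% DMSO vehicle. Human HepaRG cultures received compound for 48 h, top concentration 100 uM with half-log dilutions.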

[4] = read-out: Insulin-like growth factor-binding protein 1 (IGFBP1), IGFBP1 (gene 3484); test: LTEA_HepaRG_IGFBP1: Life Technologies and Expression Analysis (LTEA) Assay for Insulin-like growth factor-binding protein 1 (IGFBP1) using HepaRG (AID 2283508)
In short: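 Thawed HepaRG cells are plated for 48 h, switched to serum-free induction medium, then dosed in duplicate for another 48 h (100 uM top, half-log steps). Lysates in RLT go to qRT-PCR, and gain or loss of signal is fitted relative to vehicle.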

[5] = read-out: Interleukin 6 (IL6), IL6 (gene 3569); test: LTEA_HepaRG_IL6: Life Technologies and Expression Analysis (LTEA) Assay for Interleukin 6 (IL6) using HepaRG (AID 2283509)
In short: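 Changes in IL6 mRNA, up or down relative to 0.5% DMSO controls, were derived from concentration-response curves in human HepaRG cells treated for 48 h at up to 100 uM, with ACTB, GAPDH and POLR2A as normalizers.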

[6] = read-out: Interleukin 6 Receptor (IL6R), IL6R (gene 3570); test: LTEA_HepaRG_IL6R: Life Technologies and Expression Analysis (LTEA) Assay for Interleukin 6 Receptor (IL6R) using HepaRG (AID 2283510);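 as to AC50: differentiated human HepaRG liver cells in serum-free induction medium; TaqMan qRT-PCR signal normalized to ACTB GAPDH and POLR2A housekeeping genes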
In short: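 IL6R transcript level by qRT-PCR after 48 h chemical exposure (8-point, half-log, max 100 uM, 0.5% DMSO vehicle) of HepaRG cells in serum-free induction medium. Normalized to three housekeeping genes; curves fitted in both directions relative to DMSO.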

[7] = read-out: Potassium channel subfamily K member 1 (KCNK1), KCNK1 (gene 3775); test: LTEA_HepaRG_KCNK1: Life Technologies and Expression Analysis (LTEA) Assay for Potassium channel subfamily K member 1 (KCNK1) using HepaRG (AID 2283511)
In short: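 Human HepaRG cultures receive test chemicals for 48 h in 0.5% DMSO, top concentration 100 uM with half-log dilutions. Induction or suppression of KCNK1 mRNA relative to DMSO is derived by bidirectional fitting of qRT-PCR data.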

[8] = read-out: Keratin 19 (KRT19), KRT19 (gene 3880); test: LTEA_HepaRG_KRT19: Life Technologies and Expression Analysis (LTEA) Assay for Keratin 19 (KRT19) using HepaRG (AID 2283512)
In short: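 KRT19 transcript levels, measured by Fluidigm qRT-PCR against three housekeeping genes, are fitted for gain or loss of signal relative to DMSO. Human HepaRG cells receive test chemicals (top 100 uM, half-log steps, 0.5% DMSO) for 48 hours.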

[9] = read-out: JUN Transcription Factor, JUN (gene 3725); test: LTEA_HepaRG_JUN: Life Technologies and Expression Analysis (LTEA) Assay for JUN Transcription Factor using HepaRG (AID 2283513)
In short: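 mRNA measured by TaqMan qRT-PCR after 48 h chemical exposure of HepaRG cultures; normalization to three housekeeping genes. Duplicate eight-point half-log curves from 100 uM in 0.5% DMSO; gain or loss fitted against DMSO baseline.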

Measured: AC50

CCCCCCC(C)OC(=O)COc1nc(F)c(Cl)c(N)c1Cl (configuration not stated)
inactive: all assays above

CSC(=O)c1cccc2nnsc12
inactive: all assays above

N[C@@H](Cc1cc(I)c(Oc2ccc(O)c(I)c2)c(I)c1)C(=O)O
active: [1] 0.00253 µM | [3] 40 µM | [6] 40 µM | [8] 0.0152 µM
inactive: all other assays above

COc1c(Cl)ccc(Cl)c1C(=O)O
inactive: all assays above

CCOC(=O)C(C)Oc1ccc(Oc2nc3ccc(Cl)cc3o2)cc1 (configuration not stated)
active: [2] 20.2 µM
inactive: all other assays above

CC(=O)[C@H]1CC[C@H]2[C@@H]3CCC4=CC(=O)CC[C@]4(C)[C@H]3CC[C@]12C
active: [1] 29.2 µM | HGF (gene 3082) 85.4 µM | [2] 32.4 µM | [3] 33.3 µM | [4] 27.4 µM | [5] 83.5 µM | [6] 50 µM | [7] 56.6 µM | [8] 50 µM | [9] 50 µM

S=C(S)NCCNC(=S)S.[Mn+2].[S-]C([S-])=NCCN=C([S-])[S-].[Zn+2]
inactive: HGF (gene 3082) | [7] | [8] | [9]
active: [1] 2.25 µM and 1.36 µM and 1.93 µM | HGF (gene 3082) 3.68 µM and 9.89 µM | [2] 1.35 µM and 1.45 µM and 2.57 µM | [3] 1.8 µM and 2.09 µM and 2.17 µM | [4] 56.2 nM and 104 nM and 174 nM | [5] 1.73 µM and 1.92 µM and 2.15 µM | [6] 1.55 µM and 1.5 µM and 1.32 µM | [8] 5.39 µM and 11.4 µM | [9] 1.36 µM and 1.75 µM

CCN(Cc1c(F)cccc1Cl)c1c([N+](=O)[O-])cc(C(F)(F)F)cc1[N+](=O)[O-]
active: [1] 50 µM | [2] 50 µM | [4] 28.8 µM | [8] 18.1 µM
inactive: all other assays above

OB(O)O
inactive: all assays above

CCCCOC(=O)[C@@H](C)Oc1ccc(Oc2ccc(C(F)(F)F)cn2)cc1
inactive: all assays above

C[C@]12C[C@H](O)[C@H]3[C@@H](CCC4=CC(=O)CC[C@@]43C)[C@@H]1CC[C@@H]2C(=O)CO
inactive: all assays above

CCOC(=O)c1ccc(O)cc1
inactive: all assays above

CC1(C)C(C=C(Cl)Cl)C1C(=O)OCc1cccc(Oc2ccccc2)c1 (configuration not stated)
inactive: all assays above

CC(=O)S[C@@H]1CC2=CC(=O)CC[C@]2(C)[C@H]2CC[C@@]3(C)[C@@H](CC[C@@]34CCC(=O)O4)[C@H]12
active: [1] 65.7 µM | [2] 68.7 µM | [6] 63.3 µM
inactive: all other assays above

Cc1nn(C)c(Oc2ccccc2)c1C=NOCc1ccc(C(=O)OC(C)(C)C)cc1
inactive: [9]
active: [1] 12.4 µM | HGF (gene 3082) 86.6 µM | [2] 3.22 µM | [3] 16.8 µM | [4] 9.63 µM | [5] 5.23 µM | [6] 1.28 µM | [7] 12.9 µM | [8] 2.05 µM

O=C(Nc1ccc([N+](=O)[O-])cc1Cl)c1cc(Cl)ccc1O
active: [1] 2.59 µM | HGF (gene 3082) 2.98 µM | [2] 3.59 µM | [3] 6.3 µM | [4] 2.13 µM | [5] 3.29 µM | [6] 2.13 µM | [7] 4.02 µM | [8] 1.48 µM | [9] 2.42 µM

CCC(C)OC(=O)N1CCCCC1CCO (configuration not stated)
inactive: all assays above

COC(=O)c1ccc(I)cc1S(=O)(=O)NC(=O)Nc1nc(C)nc(OC)n1
inactive: all assays above

CC(C)(C)[C@@H](O)[C@@H](Cc1ccc(Cl)cc1)n1cncn1
inactive: all assays above

CC(C)(c1ccc(O)cc1)c1ccc(O)cc1
inactive: all assays above

O=C(c1ccc(O)cc1O)c1ccc(O)cc1O
inactive: all assays above

S=C([S-])NCCNC(=S)[S-].[Mn+2]
active: [1] 5.04 µM | HGF (gene 3082) 7.5 µM | [2] 5 µM | [3] 6.29 µM | [4] 0.194 µM | [5] 5.31 µM | [6] 3.93 µM | [8] 10 µM
inactive: [7]

CCCOC(=O)c1ccc(C(=O)OCCC)nc1
inactive: all assays above

c1ccc2[nH]c(-c3cscn3)nc2c1
active: [4] 29 µM | [8] 35.2 µM
inactive: all other assays above

N#CSCSc1nc2ccccc2s1
active: [2] 77.2 µM | [6] 84 µM
inactive: all other assays above

O=C(O)C1(C(=O)Nc2ccc(Cl)cc2Cl)CC1
active: [1] 81 µM
inactive: all other assays above
